Results published in PubChem BioAssay (NCATS).
Inconclusive results are not listed. Where a call stands in place of a potency, no number is given. Active and inactive are the calls of the source. Calls follow the shape of the dose curve; as a rule, active = well fitted activation curve with a large enough effect; inconclusive = small, poorly fitted or top-dose-only effect; inactive = flat fitted curve, though single readings scatter.

Test: Validation screen for small molecules that induce DNA re-replication in SW480 colon adenocarcinoma cells (AID 504364)
Settings: DNA re-replication phenotype (high-content imaging); series mostly up to 46.1 µM
Excerpt: H Molecular Libraries Probe Production Network [MLPCN]
NIH Chemical Genomics Center [NCGC]
Assay Provider: Melvin DePamphilis, NICHD, NIH
Eukaryotic cells normally restrict genome duplication to once per cell division. When this process is aberrant, DNA re-replication occurs when cells reinitiate DNA replication before the first round of replication is complete. DNA re-replication induces the DNA damage response, arrests cell proliferation, and triggers apoptosis. The cell cycle components cyclin A, Cdt-1, Cdc6 and geminin are critical regulators of this process and their misregulation results in DNA re-replication in normal and cancer cells. To identify compounds that induce re-replication in normal cells, an image-based assay was used to measure DNA content of nuclei, as detected by the fluorescent DNA binding dye, Hoechst. Cell nuclei were imaged by a fluorescence scanning plate imager and compounds that induce DNA re-replication were identified by the increase of nuclei with elevated fluorescence intensity.#
For screening, 250 cells in 5 uL/well were dispensed into black clear 1536-well plates (Aurora) using a solenoid-based dispenser. Following transfer of 23 nL compound or DMSO vehicle by a pin tool, the plates were incubated 48 hr at 37 C and 5% CO2. After addition of 1 uL/well Hoescht stain, the plates were incubated 40 min at 37 C, 5% CO2 and total intensity of fluorescent objects (nuclei) were enumerated by an Acumen Explorer Ex3 (TTP LabTech) fluorescence scanning plate imager (405 nm excitation, 500-530 nm emission).
Keywords: NIH Roadmap, MLPCN, MLI, MLSMR, qHTS, NCGC, DNA replication, cancer

Row | SMILES | Potency
1 | O=C1C2C=CC=CC2=NC(=S)N1CCN1CCC(=C(c2ccc(F)cc2)c2ccc(F)cc2)CC1 (stereo not given) | inactive
2 | NCC(O)C1CCCCCCC1 (stereo not given) | inactive
3 | CC(=O)C(C)=O | inactive
4 | Cc1cccc(C2CN(C)CCc3c2cc(O)c(O)c3Cl)c1 (stereo not given) | inactive
5 | CNc1cc(NS(=O)(=O)c2ccc(N)cc2)nc(NC)n1 | inactive
6 | CCCn1c(=O)c2c(ncn2C)n(CCC)c1=O | inactive
7 | CSC(N)=NCCC[C@H](N)C(=O)O | inactive
8 | Cc1cccc(C(=O)NCN2CCN(c3ccccc3C#N)CC2)c1 | inactive
9 | NC(N)=NC(N)=Nc1ccccc1 | inactive
10 | COc1cc(N)c(Cl)cc1C(=O)OCCN1CCCCC1 | inactive
11 | CCC(=O)N1CCN(C(=O)c2ccccc2)CC1 | inactive
12 | CC1=C(C(=O)O)N2C(=O)[C@@H](NC(=O)C(N)C3=CCC=CC3)[C@H]2SC1 (stereo not given in full) | inactive
13 | O=C(O)c1ccccc1Nc1ccccc1 | inactive
14 | COC(=O)C(N)Cc1ccc(Cl)cc1 (stereo not given) | inactive
15 | NC(N)=N[C@@H](CCC(=O)O)C(=O)O | inactive
16 | COc1cc(CNC(=O)CCCCCCC(C)C)ccc1O | inactive
17 | N=C(N)c1ccc(OCCCCCOc2ccc(C(=N)N)cc2)cc1 (tested in a mixture with another compound) | inactive
18 | O=c1[nH]c2ccccc2c2ccccc12 | inactive
19 | Nn1nnc2ccccc21 | inactive
20 | CC(=O)NNC(=O)N1Cc2ccccc2Oc2ccc(Cl)cc21 | inactive

Row | SMILES | Potency
21 | N[C@@H](CCC(=O)N[C@H](CSN=O)C(=O)NCC(=O)O)C(=O)O | inactive
22 | C=CCN1CCc2cc(O)c(O)cc2C(c2ccccc2)C1 (stereo not given) | inactive
23 | O=C(O)C1=CC(=C(c2ccc(O)c(C(=O)O)c2)c2ccc(O)c(C(=O)O)c2)C=CC1=O | inactive
24 | NCCS(=O)O | inactive
25 | Cc1ccc([N+](=O)[O-])cc1S(=O)(=O)N(C)C | inactive
26 | Oc1ccc(Cn2cc[nH]c2=S)cc1 | inactive
27 | NC1(C(=O)O)CC1 | inactive
28 | COc1ccccc1N1CCN(CCCCN2C(=O)c3ccccc3C2=O)CC1 | inactive
29 | COc1ccc2c(c1)CCC1C2CC[C@@]2(C)C1CC[C@@H]2NCCCCCCN1C(=O)C=CC1=O (stereo not given in full) | inactive
30 | CCCCCCCC/C=C\CCCCCCCC(=O)NCCc1ccc(O)c(O)c1 | inactive
31 | NC(N)=[N+]1CCc2ccccc2C1 | inactive
32 | NC(=O)c1ccccc1 | inactive
33 | C[C@H](O)C(=O)C1=Nc2c(nc(N)[nH]c2=O)NC1 | inactive
34 | O=C1OC(=O)C2C3CCC(O3)C12 (stereo not given) | inactive
35 | O=c1[nH]ccc2c(O)cccc12 | inactive
36 | COc1ccc(CCN(C)CCc2ccc(OC)c(OC)c2)cc1OC | inactive
37 | CCn1c(=O)[nH]c2cc(Cl)c(Cl)cc21 | inactive
38 | CCCC(=O)NCCc1c2n(c3ccc(OC)cc13)CCCc1ccccc1-2 | inactive
39 | O=C(O)C1=CCCN(CCON=C(c2ccccc2)c2ccccc2)C1 | inactive
40 | Cc1nc(N=Nc2cc(S(=O)(=O)O)c3cc([N+](=O)[O-])cc(S(=O)(=O)O)c3c2)c(COP(=O)(O)O)c(C=O)c1O | inactive
